# In PubChem BioAssay (EPA / NIEHS):
# Results filed as inconclusive are left out. More than one record can exist for a structure, and the calls need not agree. Activity calls are given as the source filed them. The calls were made as follows, unless noted: active = hit-call score of the fitted dose curve at least 0.9, where 1 is the maximum; inconclusive = response in the unintended direction; inactive = score below 0.9.
# Columns and labels:
# [1] = biological target: Hepatocyte nuclear factor 3-beta (Homo sapiens) (UniProt Q9Y261); test: ATG_FoxA2_CIS: Attagene CIS-FACTORIAL HepG2 Assay for human Forkhead box A2 (FOXA2) (AID 2282942; active = hit-call score of the fitted dose curve at least 0.9, where 1 is the maximum; inactive = score below 0.9); settings: HepG2 cis-reporter transcription factor activity, 24 h; actives raise or lower the signal
# Chain of Hepatocyte nuclear factor 3-beta (Homo sapiens) (Q9Y261 whole entry, looked up): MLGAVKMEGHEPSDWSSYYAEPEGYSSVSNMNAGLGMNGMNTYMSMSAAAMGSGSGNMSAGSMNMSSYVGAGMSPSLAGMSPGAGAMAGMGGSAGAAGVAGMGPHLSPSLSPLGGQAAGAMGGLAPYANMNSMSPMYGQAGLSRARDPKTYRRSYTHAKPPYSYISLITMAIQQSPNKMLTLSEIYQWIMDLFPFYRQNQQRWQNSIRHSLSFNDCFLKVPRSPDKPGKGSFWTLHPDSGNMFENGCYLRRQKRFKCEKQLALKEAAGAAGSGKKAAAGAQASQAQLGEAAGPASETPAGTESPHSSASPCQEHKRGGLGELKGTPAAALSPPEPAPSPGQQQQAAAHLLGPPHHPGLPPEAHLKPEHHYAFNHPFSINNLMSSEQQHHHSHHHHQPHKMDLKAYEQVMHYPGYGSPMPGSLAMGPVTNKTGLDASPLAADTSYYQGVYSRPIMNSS
# How it was run: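 Endogenous transcription factor activity is captured via cis-element-driven reporter transcripts in transfected HepG2. Total RNA taken at 24 h post-dosing; labelled RT-PCR products resolved by capillary electrophoresis. Gain or loss fitted versus DMSO.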
# [2] = ATG_GLI_CIS: Attagene CIS-FACTORIAL HepG2 Assay for human Zinc Finger Protein GLI1 (AID 2282945; active = hit-call score of the fitted dose curve at least 0.9, where 1 is the maximum; inactive = score below 0.9); settings: HepG2, Attagene cis-factorial reporter mRNA, GLI element; actives raise or lower the signal
# How it was run: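 HepG2 cells transiently transfected with cis-promoter multiplexed reporter units report endogenous transcription factor activity. After 24 h chemical exposure, reporter mRNA was quantified by RT-PCR, 6-FAM labelling, HpaI digestion and capillary electrophoresis, with bidirectional fitting against DMSO.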
# [3] = ATG_GRE_CIS: Attagene CIS-FACTORIAL HepG2 Assay for human Glucocorticoid Response Elements (GRE) (AID 2282947; active = hit-call score of the fitted dose curve at least 0.9, where 1 is the maximum; inactive = score below 0.9); settings: HepG2 GRE cis-reporter, Attagene multiplex mRNA; actives raise or lower the signal
# How it was run: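 Cells (HepG2) bearing transfected cis-promoter reporter transcription units were treated with chemical for 24 hours. Reporter mRNA was measured via RT-PCR with capillary electrophoresis, and activity was fitted in both directions relative to DMSO.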
# [4] = ATG_MRE_CIS: Attagene CIS-FACTORIAL HepG2 Assay for human Metal Responsive Element (MRE) (AID 2282954; active = hit-call score of the fitted dose curve at least 0.9, where 1 is the maximum; inactive = score below 0.9); settings: HepG2 MRE cis-reporter transcription, Attagene multiplex; actives raise or lower the signal
# How it was run: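 Cells were transfected with cis-promoter reporter transcription units, then dosed for 24 h. RNA was reverse-transcribed, amplified, fluorescently labelled and resolved by capillary electrophoresis, and activity was fitted in both directions relative to DMSO.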
# [5] = ATG_PBREM_CIS: Attagene CIS-FACTORIAL HepG2 Assay for human Phenobarbital-responsive Enhancer Module (PBREM) (AID 2282955; active = hit-call score of the fitted dose curve at least 0.9, where 1 is the maximum; inactive = score below 0.9); settings: HepG2 PBREM cis-reporter, Attagene multiplexed transcription; actives raise or lower the signal
# How it was run: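 Endogenous transcription factor activity was read from reporter transcripts in transiently transfected human HepG2 liver cells after 24 h dosing. RT-PCR products were fluorescently labelled, HpaI-cut and sized by capillary electrophoresis; activity fitted bidirectionally against DMSO baseline.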
# [6] = biological target: Hepatocyte nuclear factor 4-alpha (Homo sapiens) (UniProt P41235); test: ATG_HNF4a_TRANS: Attagene TRANS-FACTORIAL HepG2 Assay for human Hepatocyte Nuclear Factor 4 alpha (HNF4a) (AID 2282982); settings: HepG2 HNF4a transactivation reporter, mRNA readout
# Chain of Hepatocyte nuclear factor 4-alpha (Homo sapiens) (P41235 whole entry, looked up, the tested form may be a part): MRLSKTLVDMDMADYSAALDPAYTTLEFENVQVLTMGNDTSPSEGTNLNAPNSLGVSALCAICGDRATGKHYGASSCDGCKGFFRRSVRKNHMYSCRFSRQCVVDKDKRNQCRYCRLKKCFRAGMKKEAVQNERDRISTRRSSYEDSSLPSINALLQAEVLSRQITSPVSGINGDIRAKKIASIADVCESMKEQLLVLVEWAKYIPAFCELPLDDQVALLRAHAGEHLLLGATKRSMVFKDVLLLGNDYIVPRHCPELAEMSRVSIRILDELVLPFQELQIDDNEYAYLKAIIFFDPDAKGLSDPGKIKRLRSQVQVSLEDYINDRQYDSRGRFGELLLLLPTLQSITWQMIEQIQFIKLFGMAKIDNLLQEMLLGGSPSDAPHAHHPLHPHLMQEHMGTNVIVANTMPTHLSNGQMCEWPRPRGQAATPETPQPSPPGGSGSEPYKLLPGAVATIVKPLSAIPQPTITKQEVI
# How it was run: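 In this trans-factorial format, a chimeric HNF4a-GAL4 fusion drives a GAL4-UAS reporter in transfected HepG2 liver cells. After 24 h treatment, reporter mRNA induction is measured by RT-PCR with capillary electrophoresis, relative to DMSO.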
# [7] = ATG_M_32_TRANS: Attagene TRANS-FACTORIAL HepG2 Assay for M32 Transcription Factor (Internal Marker) (AID 2282984); settings: HepG2 Attagene TRANS M32 internal marker reporter;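 also: transcript level of a background control reporter unit measured by RT-PCR and capillary electrophoresis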
# How it was run: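 After 24 h dosing of transfected HepG2 cells, total RNA was reverse-transcribed, reporter sequences PCR-amplified, 6-FAM labelled by primer extension and HpaI-digested before capillary electrophoresis. Signal increase over DMSO was fitted.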
# [8] = biological target: Nuclear respiratory factor 1 (Homo sapiens) (UniProt Q16656); test: ATG_NRF1_CIS: Attagene CIS-FACTORIAL HepG2 Assay for human Nuclear Respiratory Factor 1 (NRF1) Orphan Gene (AID 2282987; active = hit-call score of the fitted dose curve at least 0.9, where 1 is the maximum; inactive = score below 0.9); settings: HepG2 NRF1 cis-element reporter, Attagene multiplex; actives raise or lower the signal
# Chain of Nuclear respiratory factor 1 (Homo sapiens) (Q16656 whole entry, looked up): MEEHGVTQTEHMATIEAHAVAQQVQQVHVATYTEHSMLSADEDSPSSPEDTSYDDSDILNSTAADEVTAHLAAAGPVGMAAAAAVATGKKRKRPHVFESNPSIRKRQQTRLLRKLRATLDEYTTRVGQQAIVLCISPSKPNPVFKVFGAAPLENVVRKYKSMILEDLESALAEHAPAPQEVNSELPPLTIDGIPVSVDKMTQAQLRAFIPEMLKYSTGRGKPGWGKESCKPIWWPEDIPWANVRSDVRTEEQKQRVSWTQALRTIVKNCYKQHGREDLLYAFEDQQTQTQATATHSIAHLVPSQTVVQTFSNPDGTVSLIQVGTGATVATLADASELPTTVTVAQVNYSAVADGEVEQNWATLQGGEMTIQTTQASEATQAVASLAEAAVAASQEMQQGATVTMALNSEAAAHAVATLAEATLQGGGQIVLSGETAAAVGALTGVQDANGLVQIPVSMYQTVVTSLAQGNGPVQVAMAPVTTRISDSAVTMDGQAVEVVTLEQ
# How it was run: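 Endogenous NRF1-driven reporter transcription in transfected HepG2 cells after 24 h treatment. Readout: RT-PCR products, 6-FAM labelled and resolved by capillary electrophoresis; changes fitted both directions relative to DMSO.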
# [9] = ATG_NF_kB_CIS: Attagene CIS-FACTORIAL HepG2 Assay for human Nuclear Factor Kappa B (NF-kB) (AID 2282991; active = hit-call score of the fitted dose curve at least 0.9, where 1 is the maximum; inactive = score below 0.9); settings: HepG2 Attagene cis-factorial NF-kB reporter mRNA; actives raise or lower the signal
# How it was run: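 Readout is reporter transcript level, gain or loss versus DMSO, measured 24 h post-dose via RT-PCR, fluorescent labelling and capillary electrophoresis. Human HepG2 liver cells carried transiently transfected CIS reporter constructs reflecting endogenous factors.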
# [10] = biological target: human Peroxisome Proliferator-activated Receptor alpha (PPARa), PPARA (gene 5465) (UniProt Q07869); test: ATG_PPARa_TRANS: Attagene TRANS-FACTORIAL HepG2 Assay for human Peroxisome Proliferator-activated Receptor alpha (PPARa) (AID 2283001)
# Chain of human Peroxisome Proliferator-activated Receptor alpha (PPARa), PPARA (gene 5465) (Q07869 whole entry, looked up): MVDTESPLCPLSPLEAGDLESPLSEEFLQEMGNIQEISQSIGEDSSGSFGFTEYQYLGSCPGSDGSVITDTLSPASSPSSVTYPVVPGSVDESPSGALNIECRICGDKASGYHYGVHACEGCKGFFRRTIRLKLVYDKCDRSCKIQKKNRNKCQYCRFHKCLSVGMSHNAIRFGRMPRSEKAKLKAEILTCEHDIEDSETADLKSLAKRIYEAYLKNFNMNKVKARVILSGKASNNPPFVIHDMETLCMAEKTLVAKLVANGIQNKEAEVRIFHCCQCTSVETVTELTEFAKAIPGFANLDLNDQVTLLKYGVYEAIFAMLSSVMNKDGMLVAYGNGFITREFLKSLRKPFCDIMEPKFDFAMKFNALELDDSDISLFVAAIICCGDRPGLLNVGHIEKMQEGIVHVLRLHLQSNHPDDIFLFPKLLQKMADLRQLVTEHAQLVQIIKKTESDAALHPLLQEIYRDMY
# How it was run: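 Cells (HepG2) are transfected with multiple reporter transcription units, exposed to chemical for 24 h, then total RNA is reverse-transcribed and amplified. Labelled products are quantified by capillary electrophoresis; induction is referenced to DMSO.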
# [11] = biological target: Retinoic acid receptor RXR-alpha (Homo sapiens) (UniProt P19793); test: ATG_RXRa_TRANS: Attagene TRANS-FACTORIAL HepG2 Assay for human Retinoid X Receptor alpha (RXRa) (AID 2283012)
# Chain of Retinoic acid receptor RXR-alpha (Homo sapiens) (P19793 whole entry, looked up, the tested form may be a part): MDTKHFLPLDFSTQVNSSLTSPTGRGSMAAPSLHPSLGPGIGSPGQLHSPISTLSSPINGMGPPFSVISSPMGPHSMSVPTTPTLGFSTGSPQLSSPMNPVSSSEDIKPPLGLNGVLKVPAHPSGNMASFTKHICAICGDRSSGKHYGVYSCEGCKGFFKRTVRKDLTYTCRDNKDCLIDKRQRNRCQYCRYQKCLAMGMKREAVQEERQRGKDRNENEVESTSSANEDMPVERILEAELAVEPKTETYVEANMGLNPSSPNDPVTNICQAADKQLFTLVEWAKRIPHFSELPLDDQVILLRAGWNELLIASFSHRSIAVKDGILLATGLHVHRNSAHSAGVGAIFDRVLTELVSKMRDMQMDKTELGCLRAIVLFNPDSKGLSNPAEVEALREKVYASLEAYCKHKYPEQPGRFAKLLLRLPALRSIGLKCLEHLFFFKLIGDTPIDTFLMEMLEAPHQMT
# How it was run: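 Measures exogenous chimeric NR-GAL4 activity in transfected HepG2 liver cells after 24 h of dosing. Induced reporter mRNA was detected by RT-PCR with capillary electrophoresis, and gain of signal was analysed against DMSO.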
# [12] = biological target: human Retinoid X Receptor beta (RXRb), RXRB (gene 6257) (UniProt P28702); test: ATG_RXRb_TRANS: Attagene TRANS-FACTORIAL HepG2 Assay for human Retinoid X Receptor beta (RXRb) (AID 2283013)
# Chain of human Retinoid X Receptor beta (RXRb), RXRB (gene 6257) (P28702 whole entry, looked up, the tested form may be a part): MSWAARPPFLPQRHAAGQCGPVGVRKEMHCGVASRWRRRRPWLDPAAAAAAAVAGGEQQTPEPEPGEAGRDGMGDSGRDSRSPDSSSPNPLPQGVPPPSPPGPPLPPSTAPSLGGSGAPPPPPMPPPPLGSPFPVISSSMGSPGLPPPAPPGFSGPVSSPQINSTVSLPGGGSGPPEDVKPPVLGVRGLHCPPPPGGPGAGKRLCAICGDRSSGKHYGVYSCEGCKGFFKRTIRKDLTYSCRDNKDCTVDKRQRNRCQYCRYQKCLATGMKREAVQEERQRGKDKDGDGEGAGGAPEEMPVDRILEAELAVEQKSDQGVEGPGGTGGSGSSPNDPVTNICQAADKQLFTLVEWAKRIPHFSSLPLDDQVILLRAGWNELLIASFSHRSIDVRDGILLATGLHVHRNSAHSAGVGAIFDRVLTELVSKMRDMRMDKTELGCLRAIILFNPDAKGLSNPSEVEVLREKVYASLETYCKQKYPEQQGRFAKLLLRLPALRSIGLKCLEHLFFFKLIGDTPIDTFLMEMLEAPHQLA
# How it was run: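 Chimeric receptor-Gal4 activity was assessed in transiently transfected human HepG2 cells after 24 h exposure. Transcripts from GAL4-UAS reporters were quantified by fluorescent RT-PCR and capillary electrophoresis, with DMSO as negative control and baseline.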
# [13] = TOX21_p53_BLA_p2_viability: Viability Assessment in the Tox21 HCT-116 p53 Agonism Beta-lactamase Assay, Phase 2 (AID 2283591);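 also: compound exposure lasted 16 h at 37 °C; actives lower the ATP signal meaning cytotoxicity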
# How it was run: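 HCT-116 p53-bla cells (4000/well) rested 5 h at 37C, then received compounds in DMSO (217-fold dilution) for 16 h at 37C, 5% CO2. After the CCF4 read, CellTiter-Glo was added; ATP luminescence was read after 30 min at room temperature.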
# [14] = biological target: Cellular tumor antigen p53 (Homo sapiens) (UniProt P04637); test: TOX21_p53_BLA_p3_ratio: Tox21 HCT-116 p53 Agonism Beta-lactamase Assay, Ratio, Phase 3 (AID 2283596)
# Chain of Cellular tumor antigen p53 (Homo sapiens) (P04637 whole entry, looked up): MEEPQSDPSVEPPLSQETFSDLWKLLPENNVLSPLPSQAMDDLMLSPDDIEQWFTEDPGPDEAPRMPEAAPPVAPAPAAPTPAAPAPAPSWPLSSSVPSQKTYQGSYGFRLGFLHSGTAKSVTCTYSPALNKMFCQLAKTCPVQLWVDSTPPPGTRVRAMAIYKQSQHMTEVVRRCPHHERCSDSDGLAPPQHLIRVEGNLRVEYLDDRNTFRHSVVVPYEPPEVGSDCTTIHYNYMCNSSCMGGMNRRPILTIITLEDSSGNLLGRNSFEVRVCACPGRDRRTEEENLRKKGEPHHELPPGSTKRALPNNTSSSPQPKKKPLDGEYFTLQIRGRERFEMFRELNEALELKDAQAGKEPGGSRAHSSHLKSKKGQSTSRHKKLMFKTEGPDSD
# How it was run: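 Cells were seeded at 4000/well, rested 5 h at 37C, then dosed with DMSO compound solutions (217-fold dilution) for 16 h. CCF4-AM substrate was loaded for 2 h at room temperature, and the 460/530 nm emission ratio was fitted for gain of signal versus DMSO.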
# [15] = biological target: Cellular tumor antigen p53 (Homo sapiens) (UniProt P04637); test: TOX21_p53_BLA_p5_ratio: Tox21 HCT-116 p53 Agonism Beta-lactamase Assay, Ratio, Phase 5 (AID 2283599)
# How it was run: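 HCT-116 cells carrying a p53-inducible beta-lactamase reporter were seeded at 4000 cells/well and dosed after 5 h with compound in DMSO (217-fold dilution). After 16 h at 37C, CCF4-AM substrate was added for 2 h, and the 460/530 nm emission ratio was scored as gain-of-signal versus DMSO.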
# [16] = TOX21_p53_BLA_p5_viability: Viability Assessment in the Tox21 HCT-116 p53 Agonism Beta-lactamase Assay, Phase 5 (AID 2283600)
# How it was run: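 Viability is taken from cellular ATP content, measured by luciferase luminescence in the same wells after the beta-lactamase ratio read. Cells are seeded at 4000 per well and exposed to DMSO-dissolved compounds, diluted 217-fold, for 16 h.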
# [17] = biological target: Cellular tumor antigen p53 (Homo sapiens) (UniProt P04637); test: TOX21_p53_BLA_p4_ratio: Tox21 HCT-116 p53 Agonism Beta-lactamase Assay, Ratio, Phase 4 (AID 2283601)
# How it was run: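 HCT116 cells carrying an inducible beta-lactamase reporter were plated at 4000 cells/well, rested 5 h, then exposed to compounds in DMSO (217-fold dilution) for 16 h at 37C. CCF4-AM substrate was loaded 2 h at room temperature; 460/530 nm emission ratio scored gain-of-signal versus DMSO.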
# [18] = ATG_M_32_CIS: Attagene CIS-FACTORIAL HepG2 Assay for M32 Transcription Factor (Internal Marker) (AID 2282949; active = hit-call score of the fitted dose curve at least 0.9, where 1 is the maximum; inactive = score below 0.9;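 also: background control marker of the multiplexed CIS panel rather than a real target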); settings: HepG2 Attagene cis-factorial M32 reporter, mRNA; actives raise or lower the signal
# How it was run: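 HepG2 transfectants (cis-regulated reporter transcription units) dosed 24 h. Reporter mRNA by RT-PCR plus CE, analysed as gain or loss relative to DMSO.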
# [19] = ATG_RORE_CIS: Attagene CIS-FACTORIAL HepG2 Assay for human RAR-related Orphan Receptor Element (RORE) (AID 2282959; active = hit-call score of the fitted dose curve at least 0.9, where 1 is the maximum; inactive = score below 0.9); settings: HepG2 Attagene cis-factorial RORE reporter, mRNA; actives raise or lower the signal
# How it was run: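 RORE reporter transcripts reflecting endogenous factor activity were read after 24 h compound exposure of transfected HepG2 cells, using reverse transcription, PCR, fluorescent labelling and capillary electrophoresis sizing. Gain or loss fitted against DMSO.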
# [20] = biological target: Retinoic acid receptor alpha (Homo sapiens) (UniProt P10276); test: ATG_DR5_RAR_CIS: Attagene CIS-FACTORIAL HepG2 Assay for human Retinoic Acid Receptor Alpha (RARE), DR5 submotif (AID 2282934; active = hit-call score of the fitted dose curve at least 0.9, where 1 is the maximum; inactive = score below 0.9); settings: HepG2 Attagene cis-factorial RARE DR5 reporter, mRNA; actives raise or lower the signal
# Chain of Retinoic acid receptor alpha (Homo sapiens) (P10276 whole entry, looked up): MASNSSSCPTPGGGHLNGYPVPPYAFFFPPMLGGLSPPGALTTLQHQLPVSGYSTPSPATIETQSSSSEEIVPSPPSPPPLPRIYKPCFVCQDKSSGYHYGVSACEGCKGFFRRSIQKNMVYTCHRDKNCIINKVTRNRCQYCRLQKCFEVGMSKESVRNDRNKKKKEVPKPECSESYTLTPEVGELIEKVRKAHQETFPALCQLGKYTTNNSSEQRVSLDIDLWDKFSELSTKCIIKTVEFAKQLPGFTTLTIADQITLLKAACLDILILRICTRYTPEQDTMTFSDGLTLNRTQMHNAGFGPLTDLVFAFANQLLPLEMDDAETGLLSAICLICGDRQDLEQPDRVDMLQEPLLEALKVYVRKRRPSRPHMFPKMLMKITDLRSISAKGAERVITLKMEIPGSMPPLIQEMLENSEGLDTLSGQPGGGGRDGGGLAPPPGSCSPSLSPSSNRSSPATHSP
# How it was run: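 HepG2 cells transiently transfected with multiplexed reporter units under cis (DR5 RARE) promoters, so endogenous transcription factor activity is measured. After 24 h compound exposure, reporter mRNA is quantified by RT-PCR with fluorescent labelling and capillary electrophoresis; bidirectional fitting versus DMSO.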
compound,measurement,setting,value
COCCCN,outcome,[1],inactive
same,outcome,[2],inactive
same,outcome,[3],inactive
same,outcome,[4],inactive
same,outcome,[5],inactive
same,outcome,[6],inactive
same,outcome,[7],inactive
same,outcome,[8],inactive
same,outcome,[9],inactive
same,outcome,[10],inactive
same,outcome,[11],inactive
same,outcome,[12],inactive
same,outcome,[13],inactive
same,outcome,[14],inactive
same,outcome,[15],inactive
same,outcome,[16],inactive
same,outcome,[17],inactive
O=C(O)/C=C/C(=O)O,outcome,[2],inactive
same,outcome,[3],inactive
same,outcome,[18],inactive
same,outcome,[4],inactive
same,outcome,[5],inactive
same,outcome,[7],inactive
same,outcome,[9],inactive
same,outcome,[10],inactive
CN(C)CCCN1c2ccccc2CCc2ccc(Cl)cc21,outcome,[1],inactive
same,outcome,[3],inactive
same,outcome,[4],inactive
same,outcome,[5],inactive
same,outcome,[19],inactive
same,outcome,[6],inactive
same,outcome,[9],inactive
same,outcome,[10],inactive
same,outcome,[11],inactive
same,AC50,[12],5.79 µM (active)
same,AC50,[13],79 µM (active)
same,outcome,[14],inactive
same,AC50,[15],86.8 µM (active)
same,outcome,[15],inactive
same,AC50,[16],77.1 µM (active)
same,outcome,[16],inactive
same,outcome,[17],inactive
CC/C=C\CCCCCO,outcome,[1],inactive
same,outcome,[2],inactive
same,outcome,[3],inactive
same,outcome,[18],inactive
same,outcome,[4],inactive
same,outcome,[5],inactive
same,outcome,[6],inactive
same,outcome,[8],inactive
same,outcome,[10],inactive
same,outcome,[11],inactive
same,outcome,[13],inactive
same,outcome,[14],inactive
same,outcome,[15],inactive
same,outcome,[16],inactive
CC=CC(=O)O,outcome,[20],inactive
same,outcome,[3],inactive
same,outcome,[18],inactive
same,outcome,[4],inactive
same,outcome,[19],inactive
same,outcome,[6],inactive
same,outcome,[7],inactive
same,outcome,[9],inactive
same,outcome,[11],inactive
